# Measured values from the supplement of paper PMC12282887.
# ± gives the standard deviation of the averaged measurements.
# Key:
# Assay in all cases: promoter activity interaction Z-score (Lux/OD deviation from empty-vector control); higher = stronger promoter induction by the compound
# [1] = system: E. coli BW25113 acrABp lux reporter
# How it was run: (§1)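 E. coli BW25113 (wild type or marA, soxS or rob deletion) carrying low-copy luxCDABE promoter reporters grew in 40 µl LB Lennox in 384-well plates at 37°C. Each compound was tested at four 1:2 dilutions in biological duplicates. OD600 and luminescence were read every 30 min for 12 h. Areas were taken over 0–8 h (wild type) or 1–9 h (mutants), and wells below 10% of median growth area were removed. The score is the Z-transformed residual of growth-normalised luminescence fitted against the empty-vector control.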
# [2] = system: E. coli BW25113 marRABp lux reporter
# How it was run: as §1
# [3] = system: E. coli BW25113 micFp lux reporter
# How it was run: as §1
# [4] = system: E. coli BW25113 ompFp lux reporter
# How it was run: as §1
# [5] = system: E. coli BW25113 robp lux reporter
# How it was run: as §1
# [6] = system: E. coli BW25113 soxSp lux reporter
# How it was run: as §1
# [7] = system: E. coli BW25113 tolCp lux reporter
# How it was run: as §1
# [8] = 28.4 µg/ml, genetic background: wild type
# [9] = 28.4 µg/ml, genetic background: ΔmarA
# [10] = 28.4 µg/ml, genetic background: Δrob
# [11] = 28.4 µg/ml, genetic background: ΔsoxS
# [12] = 56.8 µg/ml, genetic background: wild type
# [13] = 56.8 µg/ml, genetic background: ΔmarA
# [14] = 56.8 µg/ml, genetic background: Δrob
# [15] = 56.8 µg/ml, genetic background: ΔsoxS
# [16] = 113.7 µg/ml, genetic background: wild type
# [17] = 113.7 µg/ml, genetic background: ΔmarA
# [18] = 113.7 µg/ml, genetic background: Δrob
# [19] = 113.7 µg/ml, genetic background: ΔsoxS
# [20] = 227.3 µg/ml, genetic background: wild type
# [21] = 227.3 µg/ml, genetic background: ΔmarA
# [22] = 227.3 µg/ml, genetic background: Δrob
# [23] = 227.3 µg/ml, genetic background: ΔsoxS
smiles,measurement,setting,value
COc1ccc(CCN(C)CCCC(C#N)(c2ccc(OC)c(OC)c2)C(C)C)cc1OC (configuration not stated) [Verapamil],promoter activity interaction Z-score,[1]; [8],-0.0103 ± 0.0068
same,promoter activity interaction Z-score,[1]; [9],0.651 ± 0.14
same,promoter activity interaction Z-score,[1]; [10],-0.17 ± 0.16
same,promoter activity interaction Z-score,[1]; [11],-0.0848 ± 0.7
same,promoter activity interaction Z-score,[1]; [12],0.383 ± 0.58
same,promoter activity interaction Z-score,[1]; [13],0.649 ± 0.29
same,promoter activity interaction Z-score,[1]; [14],0.236 ± 0.12
same,promoter activity interaction Z-score,[1]; [15],-0.365 ± 0.9
same,promoter activity interaction Z-score,[1]; [16],0.623 ± 0.79
same,promoter activity interaction Z-score,[1]; [17],2.27 ± 1.4
same,promoter activity interaction Z-score,[1]; [18],0.0537 ± 0.02
same,promoter activity interaction Z-score,[1]; [19],-0.0861 ± 0.73
same,promoter activity interaction Z-score,[1]; [20],0.502 ± 0.14
same,promoter activity interaction Z-score,[1]; [21],2.09 ± 0.52
same,promoter activity interaction Z-score,[1]; [22],0.279 ± 0.19
same,promoter activity interaction Z-score,[1]; [23],0.136 ± 0.55
same,promoter activity interaction Z-score,[2]; [8],0.257 ± 0.13
same,promoter activity interaction Z-score,[2]; [9],0.21 ± 0.17
same,promoter activity interaction Z-score,[2]; [10],0.064 ± 0.21
same,promoter activity interaction Z-score,[2]; [11],-0.241 ± 0.54
same,promoter activity interaction Z-score,[2]; [12],0.22 ± 0.12
same,promoter activity interaction Z-score,[2]; [13],0.273 ± 0.099
same,promoter activity interaction Z-score,[2]; [14],0.311 ± 0.47
same,promoter activity interaction Z-score,[2]; [15],0.0416 ± 0.54
same,promoter activity interaction Z-score,[2]; [16],0.853 ± 0.13
same,promoter activity interaction Z-score,[2]; [17],0.923 ± 0.54
same,promoter activity interaction Z-score,[2]; [18],0.659 ± 0.32
same,promoter activity interaction Z-score,[2]; [19],0.193 ± 0.7
same,promoter activity interaction Z-score,[2]; [20],0.957 ± 0.16
same,promoter activity interaction Z-score,[2]; [21],1.14 ± 0.38
same,promoter activity interaction Z-score,[2]; [22],0.739 ± 0.49
same,promoter activity interaction Z-score,[2]; [23],0.385 ± 0.48
same,promoter activity interaction Z-score,[3]; [8],0.174 ± 0.55
same,promoter activity interaction Z-score,[3]; [9],0.00711 ± 0.17
same,promoter activity interaction Z-score,[3]; [10],0.232 ± 0.1
same,promoter activity interaction Z-score,[3]; [11],-0.114 ± 0.26
same,promoter activity interaction Z-score,[3]; [12],0.0628 ± 0.15
same,promoter activity interaction Z-score,[3]; [13],0.0935 ± 0.19
same,promoter activity interaction Z-score,[3]; [14],0.195 ± 0.062
same,promoter activity interaction Z-score,[3]; [15],-0.187 ± 0.36
same,promoter activity interaction Z-score,[3]; [16],0.65 ± 0.19
same,promoter activity interaction Z-score,[3]; [17],0.105 ± 0.032
same,promoter activity interaction Z-score,[3]; [18],0.115 ± 0.16
same,promoter activity interaction Z-score,[3]; [19],-0.238 ± 0.43
same,promoter activity interaction Z-score,[3]; [20],0.41 ± 0.066
same,promoter activity interaction Z-score,[3]; [21],-0.0581 ± 0.06
same,promoter activity interaction Z-score,[3]; [22],-0.1466 ± 0.00035
same,promoter activity interaction Z-score,[3]; [23],-0.0743 ± 0.052
same,promoter activity interaction Z-score,[4]; [8],-0.365 ± 0.11
same,promoter activity interaction Z-score,[4]; [9],-1.14 ± 0.89
same,promoter activity interaction Z-score,[4]; [10],-0.51 ± 0.49
same,promoter activity interaction Z-score,[4]; [11],-0.279 ± 0.15
same,promoter activity interaction Z-score,[4]; [12],-0.296 ± 0.077
same,promoter activity interaction Z-score,[4]; [13],-0.384 ± 0.03
same,promoter activity interaction Z-score,[4]; [14],-0.384 ± 0.42
same,promoter activity interaction Z-score,[4]; [15],-0.491 ± 0.42
same,promoter activity interaction Z-score,[4]; [16],0.443 ± 0.46
same,promoter activity interaction Z-score,[4]; [17],0.589 ± 0.067
same,promoter activity interaction Z-score,[4]; [18],0.355 ± 1.1
same,promoter activity interaction Z-score,[4]; [19],-0.599 ± 0.19
same,promoter activity interaction Z-score,[4]; [20],1.21 ± 0.48
same,promoter activity interaction Z-score,[4]; [21],1.56 ± 0.13
same,promoter activity interaction Z-score,[4]; [22],1.4 ± 0.93
same,promoter activity interaction Z-score,[4]; [23],1.09 ± 0.35
same,promoter activity interaction Z-score,[5]; [8],0.158 ± 0.075
same,promoter activity interaction Z-score,[5]; [9],0.0269 ± 0.54
same,promoter activity interaction Z-score,[5]; [10],0.215 ± 1.7
same,promoter activity interaction Z-score,[5]; [11],0.00204 ± 1.1
same,promoter activity interaction Z-score,[5]; [12],1.19 ± 0.91
same,promoter activity interaction Z-score,[5]; [13],-0.42 ± 0.62
same,promoter activity interaction Z-score,[5]; [14],-0.201 ± 0.23
same,promoter activity interaction Z-score,[5]; [15],0.308 ± 0.86
same,promoter activity interaction Z-score,[5]; [16],1.4 ± 0.44
same,promoter activity interaction Z-score,[5]; [17],1.73 ± 0.022
same,promoter activity interaction Z-score,[5]; [18],0.608 ± 0.43
same,promoter activity interaction Z-score,[5]; [19],-0.00665 ± 0.6
same,promoter activity interaction Z-score,[5]; [20],1.1 ± 0.18
same,promoter activity interaction Z-score,[5]; [21],2.29 ± 0.91
same,promoter activity interaction Z-score,[5]; [22],0.783 ± 1.4
same,promoter activity interaction Z-score,[5]; [23],1.05 ± 0.94
same,promoter activity interaction Z-score,[6]; [8],-0.18 ± 0.32
same,promoter activity interaction Z-score,[6]; [9],-0.165 ± 0.065
same,promoter activity interaction Z-score,[6]; [10],0.0441 ± 0.32
same,promoter activity interaction Z-score,[6]; [11],-0.273 ± 0.25
same,promoter activity interaction Z-score,[6]; [12],-0.187 ± 0.26
same,promoter activity interaction Z-score,[6]; [13],-0.0917 ± 0.18
same,promoter activity interaction Z-score,[6]; [14],-0.138 ± 0.19
same,promoter activity interaction Z-score,[6]; [15],-0.142 ± 0.42
same,promoter activity interaction Z-score,[6]; [16],0.17 ± 0.18
same,promoter activity interaction Z-score,[6]; [17],-0.0904 ± 0.16
same,promoter activity interaction Z-score,[6]; [18],-0.00688 ± 0.12
same,promoter activity interaction Z-score,[6]; [19],-0.0619 ± 0.28
same,promoter activity interaction Z-score,[6]; [20],-0.0451 ± 0.043
same,promoter activity interaction Z-score,[6]; [21],-0.359 ± 0.078
same,promoter activity interaction Z-score,[6]; [22],-0.361 ± 0.061
same,promoter activity interaction Z-score,[6]; [23],-0.0524 ± 0.36
same,promoter activity interaction Z-score,[7]; [8],0.46 ± 1.1
same,promoter activity interaction Z-score,[7]; [9],-0.252 ± 0.52
same,promoter activity interaction Z-score,[7]; [10],1.67 ± 0.9
same,promoter activity interaction Z-score,[7]; [11],0.403 ± 0.82
same,promoter activity interaction Z-score,[7]; [12],0.842 ± 0.79
same,promoter activity interaction Z-score,[7]; [13],0.112 ± 0.0026
same,promoter activity interaction Z-score,[7]; [14],1.38 ± 0.88
same,promoter activity interaction Z-score,[7]; [15],0.773 ± 0.7
same,promoter activity interaction Z-score,[7]; [16],1.44 ± 0.11
same,promoter activity interaction Z-score,[7]; [17],0.195 ± 0.35
same,promoter activity interaction Z-score,[7]; [18],0.654 ± 0.3
same,promoter activity interaction Z-score,[7]; [19],0.501 ± 1.5
same,promoter activity interaction Z-score,[7]; [20],0.0187 ± 0.66
same,promoter activity interaction Z-score,[7]; [21],-0.769 ± 0.041
same,promoter activity interaction Z-score,[7]; [22],-0.237 ± 0.19
same,promoter activity interaction Z-score,[7]; [23],-0.139 ± 0.8
